40 compounds from PubChem BioAssay (NCI) can be followed below.

Structures are written as SMILES. Compounds without any hit were thinned out: in the full panel of roughly 83,000, 20% have a hit.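 Cell lines were cultured in 96-well plates, exposed to a single compound concentration, and assessed for percent growth 48 hours later.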 A number with no mark means an inactive call. The source made the active and inactive calls. The calls were made as follows: active = growth percent below 10; inactive = the rest.

This assay relates to MALME-3M melanoma. Kind of assay: NCI-60 one-dose screen, 48 h (100 = growth as untreated, 0 = no growth, -100 = all killed). The following applies: 10 µM.
Turning to `CCN1CCN(CCC(=O)Nc2cccc(-n3cc(-c4ccncc4)c(-c4ccc(Cl)c(OC)c4)n3)c2)CC1`, the growth is -63.6% (active).
The value for `O=C1/C=C/[C@@H](O)[C@@H]2C[C@@H](O)C[C@H]2/C=C/CCC[C@H](C(F)(F)F)O1` was -10.9% (active); that for `CC[C@@H](C(=O)[C@@H](C)[C@@H](O)[C@H](C)[C@@H]1O[C@@H]([C@@H](CC)C(=O)N(CC)CC)CC[C@@H]1C)C1O[C@]2(C=CC(=O)[C@]3(CC[C@@](C)([C@H]4CC[C@](O)(CC)[C@H](C)O4)O3)O2)[C@H](C)C[C@@H]1C` (stereo not given in full) was -27.3% (active); that for `COc1ccc(-c2cc(-c3ccc(Cl)cc3)nc(SCCCCCCC(=O)NO)n2)cc1OC` was 42.5%.
The value for `N#CCc1csc(Cc2ccccc2)n1` was 101%; that for `CC(C)(C)OC(=O)CN1CCc2c(sc3ncnc(N/N=C/c4ccccc4Br)c23)C1` was 93.2%.
Turning to `CC(CN(C)C)Oc1ccccc1NC1=C(Cl)C(=O)C(Nc2ccccc2OC(C)CN(C)C)=C(Cl)C1=O` (stereo not given), the growth was -76.6% (active).
Next, `Nc1ccn(Cc2nnc(CCC(=O)c3nc4ccccc4[nH]3)o2)c(=O)n1`: 90.9%; `CC(C)(C)OC(=O)CN1CCc2c(sc3ncnc(N/N=C/c4cccc5ccccc45)c23)C1`: 72.2%; `CCOC(=O)c1cc(C(=O)c2ccc(Cl)cc2)n2ccc(-c3cc[n+](CC(=O)c4ccc(OC)cc4)cc3)cc12`: 99.6%.
Take `NS(=O)(=O)Oc1ccc(NC(=O)C2CCCCCC2)cc1`: the growth is 102%.
Turning to `NNC(=O)Oc1c(Cl)cc(Cl)cc1[N+](=O)[O-]`, the growth was 94.4%.
The value for `O=C1c2ccccc2C(=O)c2c1ccc(C(Br)Br)c2[N+](=O)[O-]` was -17.5% (active).
`COc1ccc(NC(=O)C2CC3C=CC2C3)c([N+](=O)[O-])c1` (stereo not given): the growth was 116%.
Regarding `CC[C@@H](C(=O)[C@H](C)[C@H](O)[C@@H](C)[C@H]1O[C@H]([C@@H](CC)C(=O)N(CC)CC)CC[C@H]1C)C1O[C@]2(C=C[C@@H](O)[C@]3(CC[C@@](C)([C@H]4CC[C@](O)(CC)[C@H](C)O4)O3)O2)[C@H](C)C[C@@H]1C` (stereo not given in full), the growth is -20.1% (active).
Next, `COc1cc(-c2nn(-c3cccc(NC(=O)NCCNC(=O)c4cccc(C(F)(F)F)c4)c3)cc2-c2ccncc2)ccc1Cl`: 52.6%; `O=C(O)c1cc([N+](=O)[O-])ccc1Oc1ccccc1`: 81.3%; `CCOC(=O)c1cc(C(=O)c2cc(OC)c(OC)c(OC)c2)n2nc(C)ccc12`: 77.9%.
Next, `CC[C@@H](C(=O)[C@@H](C)[C@@H](O)[C@H](C)[C@@H]1O[C@@H]([C@@H](CC)C(=O)O)CC[C@@H]1C)C1O[C@]2(C=CC(=O)[C@]3(CC[C@@](C)([C@H]4CC[C@](O)(CC)[C@H](C)O4)O3)O2)[C@H](C)C[C@@H]1C` (stereo not given in full): -64.8% (active); `Cc1ccc(S(=O)(=O)N(C)CCCCCC(=O)O)cc1`: 98.5%.
As to `COc1ccc(C2=Cn3c(CCC(=O)c4nc5ccccc5[nH]4)nnc3SC2)cc1`, the growth was 102%.
Regarding `CCCN(CCC)C(=O)[C@H](CC)[C@@H]1CC[C@@H](C)[C@@H]([C@H](C)[C@@H](O)[C@@H](C)C(=O)[C@H](CC)C2O[C@]3(C=C[C@@H](O)[C@]4(CC[C@@](C)([C@H]5CC[C@](O)(CC)[C@H](C)O5)O4)O3)[C@H](C)C[C@@H]2C)O1` (stereo not given in full), the growth is -13.3% (active).
The value for `OCC1OC(n2cnc3c(NCc4ccco4)ncnc32)C(O)C1O` (stereo not given) was 65.5%; that for `CC[C@@H](C(=O)[C@H](C)[C@H](O)[C@@H](C)[C@H]1O[C@H]([C@@H](CC)C(=O)O)CC[C@H]1C)C1O[C@]2(C=C[C@@H](O)[C@]3(CC[C@@](C)([C@H]4CC[C@](O)(CC)[C@H](C)O4)O3)O2)[C@H](C)C[C@@H]1C` (stereo not given in full) was -83.6% (active); that for `O=C(/C=C/c1cccc(B(O)O)c1)c1cccc(B(O)O)c1` was 26.4%.
For the compound `Cc1ccc(Cl)cc1NC(=O)CCl`, the growth was 82.1%.
For the compound `COc1cc(/C=C/c2cc(/C=C/c3ccc(O)c(OC)c3)nc(N)n2)ccc1O`, the growth was -28.9% (active).
Consider `C/C(=N\O)c1ccc(NC(=O)CSc2nnc(-c3ccccc3)n2-c2ccccc2)cc1`, for which the growth was 82.9%.
Take `O=C(NCCCNS(=O)(=O)c1ccc(Cl)cc1)Nc1ccc(-n2cc(-c3ccncc3)c(-c3ccc(Cl)c(O)c3)n2)cc1`: the growth is 37.6%.
The value for `CS(=O)(=O)c1nccc(-c2c(-c3cccc(OCCN4CCOCC4)c3)nc3sccn23)n1` was 105%; that for `C=CCSC(CC)(CC)C(=O)NC` was 115%; that for `CCn1c(SC/C(=N/O)c2ccccc2)nnc1-c1ccccc1` was 98.6%.
The value for `CCN(CC)CCOc1ccc2c(c1O)C(=O)c1ccccc1C2=O` was 109%; that for `CS(=O)(=O)c1nccc(-c2c(-c3cccc(O)c3)nc3sccn23)n1` was 94.7%; that for `CC(=O)[C@H]1CC[C@]2(C)[C@@H]1CC[C@@H]1[C@@]3(C)CC(CCC#N)(CCC#N)C(=O)C(C)(C)[C@@H]3CC[C@]12C` was 105%.
Next, `COc1cc(-c2nn(-c3cccc(NC(=O)CN4CCOCC4)c3)cc2-c2cccnc2)ccc1Cl`: 80.5%.
Turning to `CNS(=O)(=O)Oc1ccc(-c2sc3cc(OS(=O)(=O)NC)ccc3c2C(=O)c2ccc(OCCN3CCCCC3)cc2)cc1`, the growth was 57.7%.
Next, `Clc1ccc(/C=C2\CCCC3C2=Nc2ccccc2NC3c2ccc(Cl)cc2)cc1` (stereo not given): 89.7%.
Consider `CCOS(=O)(=O)c1c(C(C)C)cc(C(C)C)cc1C(C)C`, for which the growth was 89.6%.
Next, `COc1cc(/C=C/c2cc(/C=C/c3ccc(O)c(OC)c3)n(C(=O)Nc3ccccc3Cl)n2)ccc1O`: 8.27% (active).
